According to PubChem BioAssay (NCATS):
Records with an inconclusive call do not appear. A call without a number means that no potency is given here. Active and inactive are the calls of the source. Unless noted, calls follow the shape of the dose curve; as a rule, active = well fitted curve in the direction sought with a large enough effect; inconclusive = small, poorly fitted or top-dose-only effect, or another doubt; inactive = no such curve, though single readings can be large; an effect the other way counts as inactive or inconclusive.

How the values were obtained:
[1] = Primary qHTS for Huh7 cytotoxicity: counterscreen for inhibitors of MERS-S pseudotyped particle cell entry (AID 1479147; calls by dose curve); details: outcome: dose series up to 57.1 µM unless noted
[2] = Primary qHTS for inhibitors of MERS-S pseudo-typed particle cell entry (AID 1479149; calls by dose curve; also: nearly all actives have a fitted effect of over 60% in size); details: outcome: dose series up to 57.1 µM unless noted
[3] = Primary qHTS for Vero E6 cytotoxicity: counterscreen for inhibitors of SARS-S pseudo-typed particle cell entry (AID 1479150; calls by dose curve)
[4] = Primary qHTS for inhibitors of La Crosse Virus (LACV) - induced cell death in SH-SY5Y cells (AID 1508616); also: potency is read from the fitted curve at half-maximal effect
Summary of the method: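 Cytopathicity rescue screen: compounds pinned onto SH-SY5Y cells, which are then infected with LACV (MOI 0.01) and held 6 days at 37C. Percent activity is scaled between infected DMSO control and uninfected DMSO control.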

[5] = target: Calcium and integrin-binding protein 1 (Homo sapiens) (UniProt Q99828); assay: Primary qHTS for Identification of Calcium Integrin Binding Protein 1 (CIB1) Competitor (AID 1508620);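 also: GST tagged CIB1 binding a fluorescein labelled alphaIIb integrin peptide tracer; top concentration of the series differs between compounds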
Summary of the method: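 Fluorescence polarization competition: CIB1-GST (1 uM final) preincubated with compound 15 min at room temperature, then FITC-labeled alphaIIb peptide (100 nM final) added for another 15 min. Polarization read at Ex 480/Em 540.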

[6] = target: Calcium and integrin-binding protein 1 (Homo sapiens) (UniProt Q99828); assay: Validation qHTS for Identification of Calcium Integrin Binding protein 1 (CIB1) Competitor (AID 1508618)
Summary of the method: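 Displacement of FITC-alphaIIb peptide (100 nM) from CIB1-GST (1 uM) is monitored by polarization in quantitative HTS format; buffer carries 5 mM CaCl2 and 125 mM NaCl at pH 7.4, incubations are at room temperature.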

Calcium and integrin-binding protein 1 (Homo sapiens), sequence (Q99828 whole entry, looked up): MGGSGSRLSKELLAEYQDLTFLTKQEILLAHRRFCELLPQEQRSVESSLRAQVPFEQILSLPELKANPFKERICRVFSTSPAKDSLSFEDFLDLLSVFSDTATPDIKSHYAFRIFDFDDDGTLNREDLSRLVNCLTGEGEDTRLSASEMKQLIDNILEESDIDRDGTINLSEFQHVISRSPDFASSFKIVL

SMILES: c1ccc2sc(SNC3CCCCC3)nc2c1
- outcome [1]: inactive
- outcome [2]: inactive [at 114 µM]
- Potency [3]: inactive

SMILES: N[C@@H](CCl)C(=O)O
- Potency [4]: inactive

SMILES: CCCCCCC(=O)O[C@H]1CC[C@H]2[C@@H]3CC[C@H]4CC(=O)C=C(C)[C@]4(C)[C@H]3CC[C@]12C
- outcome [1]: inactive
- outcome [2]: inactive
- Potency [3]: inactive

SMILES: C=CCN(C1=NCCN1)c1c(Cl)cccc1Cl
- Potency [4]: inactive

SMILES: O=C1C[C@@H]2OCC=C3CN4CC[C@]56c7ccccc7N1[C@H]5[C@H]2[C@H]3C[C@H]46
- outcome [1]: inactive
- outcome [2]: inactive
- Potency [3]: inactive
- Potency [5]: inactive

SMILES: N=C(N)c1ccc(CS(=O)(=O)F)cc1
- Potency [4]: inactive
- Potency [6]: inactive

SMILES: NC(=O)COc1c(F)cc(SCCNS(=O)(=O)c2ccccc2)cc1F
- Potency [4]: inactive
- Potency [6]: inactive

SMILES: C[N+](C)(C)CC#CCOC(=O)Nc1cccc(Cl)c1
- Potency [4]: inactive
- Potency [6]: inactive

SMILES: C[N+]1(C)CCOC(O)(c2ccc(-c3ccc(C4(O)C[N+](C)(C)CCO4)cc3)cc2)C1 (configuration not stated)
- Potency [4]: inactive
- Potency [6]: inactive

SMILES: CC(Cc1ccc(OCC(=O)O)cc1)NCC(O)c1cccc(Cl)c1 (configuration not stated)
- Potency [4]: inactive
- Potency [6]: inactive

SMILES: c1ccc2cc(CC3=NCCN3)ccc2c1
- Potency [4]: inactive
- Potency [6]: inactive

SMILES: OC1CCCCC1N1CCC(c2ccccc2)CC1 (configuration not stated)
- Potency [4]: inactive
- Potency [6]: inactive

SMILES: NC(=O)CI
- Potency [4]: inactive
- Potency [6]: inactive

SMILES: CCCN(CCC)C1Cc2cc(OC)c(OC)cc2C1
- Potency [4]: inactive
- Potency [6]: inactive

SMILES: O=[N+]([O-])c1cc(O)c(O)c([N+](=O)[O-])c1
- Potency [4]: inactive
- Potency [6]: inactive

SMILES: CCCN1CCc2cc(O)cc3c2[C@H]1Cc1ccc(O)c(O)c1-3
- Potency [4]: 2000 nM (active)
- Potency [6]: inactive

SMILES: CCS(=O)(=O)Nc1cccc(C(=C2CCCCC2)c2cnc[nH]2)c1
- Potency [4]: inactive
- Potency [6]: inactive

SMILES: N[C@@H](Cn1oc(=O)[nH]c1=O)C(=O)O
- Potency [4]: inactive
- Potency [6]: inactive

SMILES: COc1ccc2[nH]cc(CCN)c2c1
- Potency [4]: inactive
- Potency [6]: inactive

SMILES: C[N+]1(C)CCc2cc3c(cc2[C@H]1[C@@H]1OC(=O)c2c1ccc1c2OCO1)OCO3
- Potency [4]: inactive
- Potency [6]: inactive

SMILES: C[N+]1(C)CCN(c2ccccc2)CC1
- Potency [4]: inactive
- Potency [6]: inactive

SMILES: C[N+]1(C)C2CCC1CC(OC(=O)c1c[nH]c3ccccc13)C2 (configuration not stated)
- Potency [4]: inactive
- Potency [6]: inactive

SMILES: COc1ccc2[nH]c3c(c2c1)CCNC3
- Potency [4]: inactive
- Potency [6]: inactive

SMILES: NC(N)=NOCC[C@H](N)C(=O)O
- Potency [4]: inactive
- Potency [6]: inactive

SMILES: CC(N)[C@H](O)c1ccc(O)c(O)c1 (some centres not stated)
- Potency [4]: inactive
- Potency [6]: inactive

SMILES: NC(CCCCCP(=O)(O)O)C(=O)O (configuration not stated)
- Potency [4]: inactive
- Potency [6]: inactive

SMILES: Cc1sc2ccccc2c1CC1=NCCN1
- Potency [4]: inactive
- Potency [6]: inactive

SMILES: NC(N)=Nc1ccc2[nH]c3c(c2c1)C[C@@]1(O)[C@H]2Cc4ccc(O)c5c4[C@@]1(CCN2CC1CC1)[C@H]3O5
- Potency [4]: inactive
- Potency [6]: inactive

SMILES: NC(=O)c1ccc(OCC(O)CN2CC=C(c3ccc(F)cc3)CC2)cc1 (configuration not stated)
- Potency [4]: inactive
- Potency [6]: inactive

SMILES: COc1ccc2c(c1O)-c1cccc3c1[C@@H](C2)N(C)CC3
- Potency [4]: inactive
- Potency [6]: inactive

SMILES: C=CCN1CCC23c4c5ccc(O)c4O[C@H]2C(=O)CC[C@@]3(O)C1C5 (some centres not stated)
- Potency [4]: inactive
- Potency [6]: inactive

SMILES: CC(=O)NBr
- Potency [4]: inactive
- Potency [6]: inactive

SMILES: CC(C)(C)c1o[nH]c(=O)c1CC(N)C(=O)O (configuration not stated)
- Potency [4]: inactive
- Potency [6]: inactive

SMILES: NC(=O)c1cc(N2CC2)c([N+](=O)[O-])cc1[N+](=O)[O-]
- Potency [4]: inactive
- Potency [6]: inactive

SMILES: CCCN1CCC[C@@H](c2cccc(O)c2)C1
- Potency [4]: inactive
- Potency [6]: inactive

SMILES: CCCN(CCC)[C@H]1CCc2c(F)ccc(O)c2C1
- Potency [4]: inactive
- Potency [6]: inactive

SMILES: CP(=O)(O)C1=CCNCC1
- Potency [4]: inactive
- Potency [6]: inactive

SMILES: C[C@H](Cc1ccc2c(c1)OC(C(=O)O)(C(=O)O)O2)NC[C@H](O)c1cccc(Cl)c1
- Potency [4]: inactive
- Potency [6]: inactive

SMILES: CCCCCCCCCCCCCC(=O)O[C@@H]1[C@@H](C)[C@@]2(O)[C@@H](C=C(CO)C[C@@]3(O)C(=O)C(C)=C[C@@H]23)C2C(C)(C)[C@@]21OC(C)=O (some centres not stated)
- Potency [4]: inactive
- Potency [6]: inactive

SMILES: CO[C@H]1CC=C2CCN3CCC4=C(CC(=O)OC4)[C@]23C1
- Potency [4]: inactive
- Potency [6]: inactive

SMILES: CCOC(=O)c1ncn2c1[C@@H]1CCCN1C(=O)c1cc(OC)ccc1-2
- Potency [4]: inactive
- Potency [6]: inactive

SMILES: CO[C@H]1[C@H](O)[C@H](O[C@H]2CC[C@]3(C)C4CC[C@]5(C)[C@H](C6=CC(=O)OC6)CC[C@]5(O)C4CC[C@@H]3C2)O[C@@H](C)[C@@H]1O (some centres not stated)
- Potency [5]: inactive

SMILES: CCN1C[C@]2(COC)[C@H](O)C[C@H](OC)[C@]34[C@@H]5C[C@]6(O)[C@H](OC(=O)c7ccccc7)[C@@H]5[C@@](O)([C@H]([C@H](OC)[C@H]23)[C@@H]14)[C@@H](O)[C@@H]6OC
- Potency [5]: inactive

SMILES: Cc1c(Cl)cccc1S(=O)(=O)Nc1nc(CC(=O)N2CCN(C)CC2)cs1
- Potency [5]: inactive

SMILES: CCCCCOc1cc2c(cc1-c1cc(/C=C/C(=O)O)ccc1O)C(C)(C)CCC2(C)C
- Potency [5]: inactive

SMILES: O=C(NC1CN2CCC1CC2)c1cc2ccoc2cn1 (configuration not stated)
- Potency [6]: inactive

SMILES: O=C1/C(=C/c2ccccc2)C[C@@]2(O)[C@H]3Cc4ccc(O)c5c4[C@@]2(CCN3CC2CC2)[C@H]1O5
- Potency [6]: inactive

SMILES: C/C=C(\C)C(=O)OC1CC2C(C)(C)OC(=O)CC(OC(C)=O)C2(C)C2CC(OC(=O)C(C)C)C3(C)C(c4ccoc4)CC4OC43C12C (configuration not stated)
- Potency [5]: inactive

SMILES: CN1CCCC1CCOC(c1cc2nccc(C(=O)O)c2[nH]1)c1ccccc1Cl (configuration not stated)
- Potency [5]: inactive
